According to the supplement of paper PMC3334620:
In all, about 33,000 sequences were measured (“E-score (-0.5 to 0.5)”: median about -0.041, highest 2% from about 0.37 on). This is one part of a sample in which the highest values are shown more often than they occur.

biological target: T1, Ecm22 (UniProt Q05958); assay: PBM E-score (8-mer binding enrichment) (E-score (-0.5 to 0.5)); higher = stronger / more preferred TF binding; conditions: protein concentration: 200 nM; construct: GST-full length
T1 sequence: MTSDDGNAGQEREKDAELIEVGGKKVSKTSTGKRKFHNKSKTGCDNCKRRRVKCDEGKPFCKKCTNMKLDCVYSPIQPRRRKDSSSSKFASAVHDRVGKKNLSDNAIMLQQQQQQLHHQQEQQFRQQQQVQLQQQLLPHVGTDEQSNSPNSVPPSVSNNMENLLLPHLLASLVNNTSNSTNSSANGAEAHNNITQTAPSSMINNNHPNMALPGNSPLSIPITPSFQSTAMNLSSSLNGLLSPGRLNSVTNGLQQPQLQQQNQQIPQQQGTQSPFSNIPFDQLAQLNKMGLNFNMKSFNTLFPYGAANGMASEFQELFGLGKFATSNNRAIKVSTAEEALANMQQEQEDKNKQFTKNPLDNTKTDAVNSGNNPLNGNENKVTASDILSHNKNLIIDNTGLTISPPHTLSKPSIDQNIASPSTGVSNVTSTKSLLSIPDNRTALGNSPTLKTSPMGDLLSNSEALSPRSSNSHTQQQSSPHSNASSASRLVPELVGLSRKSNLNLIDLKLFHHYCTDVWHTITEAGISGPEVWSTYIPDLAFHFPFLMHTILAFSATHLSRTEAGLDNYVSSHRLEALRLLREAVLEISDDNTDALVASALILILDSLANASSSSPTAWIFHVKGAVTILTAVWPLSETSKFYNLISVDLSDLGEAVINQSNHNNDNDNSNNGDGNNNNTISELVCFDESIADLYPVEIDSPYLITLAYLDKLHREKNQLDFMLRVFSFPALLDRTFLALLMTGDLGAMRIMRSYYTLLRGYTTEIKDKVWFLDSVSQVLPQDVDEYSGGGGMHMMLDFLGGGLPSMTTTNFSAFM
Experimental: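 Universal 'all 10-mer' protein binding microarrays (Agilent AMADID 015681) probed with GST-tagged S. cerevisiae TFs (full-length or DBD) made by in vitro transcription/translation (PURExpress), about 100-200 nM. Bound TF was detected with fluorescent anti-GST. Each ungapped 8-mer (which stands for itself and its reverse complement) is scored by the PBM enrichment score (E-score), a modified Wilcoxon-Mann-Whitney statistic from -0.5 to +0.5, computed with the Universal PBM Analysis Suite. Scale: above 0.35 generally sequence-specific binding.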

Row | Sequence | PBM E-score
1 | ACGTTATG | 0.163
2 | CAAACGTA | 0.186
3 | AGGACCAT | 0.00977
4 | ATCACAAG | -0.0512
5 | GTTAACTA | 0.106
6 | CTAAGCGC | 0.0189
7 | GACGGAGC | -0.0469
8 | ACCGAAAT | 0.15
9 | AGAGGCTA | -0.209
10 | AACATCGT | 0.264
11 | AGGTCAGA | -0.204
12 | GACGATAA | 0.0921
13 | ACTCGTTC | 0.466
14 | CACGAAGC | 0.0604
15 | AGGGAGAT | -0.275
16 | AGTAAAGA | -0.225
17 | CTCCGTAA | 0.187
18 | ACGAGCAG | 0.383
19 | CGACGACC | 0.154
20 | CAGTCGTC | -0.109
21 | GACACCTC | 0.148
22 | ATTCTATA | -0.00057
23 | ACGCAACG | 0.308
24 | CACCGTAA | 0.277
25 | AACGATGA | 0.386

Row | Sequence | PBM E-score
26 | CGTTGTGC | 0.116
27 | TAGCTGAA | 0.0371
28 | ACCCGAAA | 0.14
29 | ATACGGTA | 0.383
30 | AGCTGTAT | -0.124
31 | CCAACGAC | 0.0154
32 | CGTTACGA | 0.403
33 | CCGTACGC | 0.324
34 | CTTCGTCC | -0.243
35 | ACGGTTTA | 0.0698
36 | CCCTCGTA | 0.477
37 | AAGAACGT | 0.101
38 | AGGTCTAT | 0.0387
39 | ATGGTACA | -0.122
40 | AAACGGGT | 0.319
41 | CACAGTTC | -0.0557
42 | CGTACGTC | 0.356
43 | CGTTCATA | 0.386
44 | AACGAAAT | 0.4
45 | ACCGGACA | -0.108
46 | CATCCCCC | -0.207
47 | ATGGACAT | -0.107
48 | GGGGTTAC | 0.0772
49 | AGTGTACG | 0.389
50 | AAGACGGG | -0.114

Row | Sequence | PBM E-score
51 | GTAGGTCA | -0.0922
52 | CTAAGAAG | -0.0845
53 | CCGAGGAA | 0.0818
54 | GTATAAAC | 0.403
55 | AAGAGTAT | -0.113
56 | CACGTACA | 0.216
57 | CGGGAATA | 0.0624
58 | GGCACAAA | -0.134
59 | AAGGACAC | -0.168
60 | GTTCGTCA | 0.0919
61 | CTTTGGCA | -0.144
62 | AAACGAGC | 0.482
63 | GGAAACAA | 0.0422
64 | GCACCGTA | 0.371
65 | ACTCGTAA | 0.437
66 | ACTGGATG | -0.18
67 | GACTGAAC | 0.0447
68 | AAATCGTA | 0.393
69 | AAGGCGCA | -0.0313
70 | CCTGTACC | -0.0544
71 | ATAATTAT | 0.311
72 | CCTCGTTA | 0.402
73 | AACATACG | 0.373
74 | ACGGCGAC | 0.21
75 | AGCCTAAC | -0.0712

Row | Sequence | PBM E-score
76 | CAGTTCCA | -0.0209
77 | TGAAGTCA | -0.133
78 | CTGACGTA | 0.132
79 | CAAGCTTC | 0.0567
80 | CACGAAAA | 0.153
81 | CATATACG | 0.445
82 | GTGGGTCA | -0.308
83 | CGACGAGA | 0.08
84 | AGTTTGCC | -0.117
85 | GTGTCGGA | 0.0575
86 | ACTCACGG | 0.034
87 | CGTGTTCA | 0.0358
88 | CAAGTATG | -0.112
89 | AAGCCGAA | -0.0177
90 | CGTTCAAA | 0.361
91 | ACCCCCCT | -0.25
92 | TAAACGCA | 0.292
93 | AGACGGTA | -0.121
94 | AAATCTCT | -0.0179
95 | TAATCATA | -0.0103
96 | AATTTTGA | 0.0335
97 | GACCCGTA | 0.24
98 | GATACAAA | 0.163
99 | AAGGAGGC | -0.319
100 | AGGTTTGC | -0.153

Row | Sequence | PBM E-score
101 | ACCGTTTA | 0.432
102 | GTGTACCA | 0.0289
103 | ATACGGAT | 0.332
104 | CGAATACG | 0.362
105 | CGTTCCTC | 0.452
106 | ATAAGGAG | -0.0163
107 | GTCGTACA | 0.484
108 | CATTGGCG | -0.239
109 | CCCCTCTA | -0.112
110 | AACGACGA | 0.444
111 | CCTTCCTC | -0.0948
112 | TCGACAAA | 0.178
113 | CTGCGAAG | -0.0466
114 | AGTACCTA | -0.104
115 | GTTTCGTA | 0.44
116 | AAGTAGCA | -0.137
117 | GTTGACCA | -0.16
118 | CGGGTTAC | 0.231
119 | ACGAGTAC | 0.421
120 | GAATACTA | 0.141
121 | ACAATCGC | 0.226
122 | CACGAGAC | 0.0819
123 | AATACGGG | 0.229
124 | ACGAGATC | 0.433
125 | CATACGGC | 0.3

Row | Sequence | PBM E-score
126 | GGTACCAC | -0.137
127 | CTAACCGA | 0.372
128 | GACGTTAA | 0.0928
129 | AGGCCGAC | -0.106
130 | CAGGGTAG | -0.148
131 | AAACGGCG | 0.391
132 | CGTCGTCA | 0.0778
133 | GTTCACCA | 0.0888
134 | GGCTACAA | 0.042
135 | AGGATTAG | -0.0677
136 | ATCGTGCG | 0.228
137 | GAGTCTAA | -0.115
138 | AGCGTTCA | -0.121
139 | CACTCTCG | 0.174
140 | CACGACTA | -0.0786
141 | GACGACTC | -0.0985
142 | CAGCCTCA | -0.00094
143 | CGGATACG | 0.386
144 | ACGAAACA | 0.335
145 | AGTCGTAC | 0.46
146 | CCACCCGC | -0.0883
147 | CGTTTAGC | 0.464
148 | CCGTTTAA | 0.441
149 | CCCGAAGA | 0.0524
150 | CCTCGCTA | 0.215

Row | Sequence | PBM E-score
151 | CCGGTAAG | 0.0008
152 | CCGGTACG | 0.448
153 | AACGACGG | 0.444
154 | GGCGTAAA | 0.159
155 | CGTTCCTA | 0.439
156 | CAGCCGGC | 0.0272
157 | GTTCCAAC | 0.135
158 | GGAGTAAA | 0.0078
159 | ACGTACAA | 0.298
160 | ATCACTAA | -0.0903
161 | AAGCTTGT | 0.0175
162 | ATAGTATG | 0.0828
163 | CTGGCTCC | -0.202
164 | ATCATACG | 0.404
165 | ATTAACGA | 0.402
166 | ATCATAGC | -0.0799
167 | GCCGTACA | 0.371
168 | AGGAGTTG | 0.0179
169 | AGATCGAA | -0.0769
170 | GGCGTTCA | 0.00425
171 | AAGTACCG | 0.152
172 | GGTACAAA | -0.0856
173 | CCTCGTAG | 0.41
174 | AACGACAG | 0.412
